Bioassay records: PubChem BioAssay, National Center for Advancing Translational Sciences (NCATS)
Most compounds without a hit are left out; they make up all but 1% or so of the library.
TSHR antagonist: blocks TSH signaling through the human TSH receptor; actives 0.2% (n = 330,000); P16473; activity change, negative = inhibition, % at 11.5 µM; TSHR-expressing cells, TSH-stimulated cAMP HTRF, 2 h; active compounds read low; AID 504810;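 active = activity change below a set negative limit, meaning inhibition stronger than a set level, cut at about -70% in these data; inconclusive = activity change between two set negative limits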; also: % is scaled to controls: 0 for no effect and ±100 for the full control effect
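TSHR-expressing cells were treated with compounds, then stimulated with TSH at EC80 (4nM final) for 2 hours at 37 deg C. Cellular cAMP was measured by HTRF competition between lysate cAMP and cAMP-d2 for a cryptate-labelled anti-cAMP antibody.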
RXFP1 antag: antagonists of human relaxin receptor RXFP1; Q9HBX9; HEK293-RXFP1, relaxin-stimulated cAMP HTRF, 30 min; active compounds read low; activity change, negative = inhibition, % at 57.5 µM; actives 0.59% (n = 350,000);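 active = activity change of -60% or lower, but not beyond a set lower limit; inconclusive = change between -60% and -40%, or beyond the set limit; inactive = change above -40%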; also: % is scaled to controls: 0 for no effect and ±100 for the full control effect
Target sequence (Q9HBX9 whole entry, looked up): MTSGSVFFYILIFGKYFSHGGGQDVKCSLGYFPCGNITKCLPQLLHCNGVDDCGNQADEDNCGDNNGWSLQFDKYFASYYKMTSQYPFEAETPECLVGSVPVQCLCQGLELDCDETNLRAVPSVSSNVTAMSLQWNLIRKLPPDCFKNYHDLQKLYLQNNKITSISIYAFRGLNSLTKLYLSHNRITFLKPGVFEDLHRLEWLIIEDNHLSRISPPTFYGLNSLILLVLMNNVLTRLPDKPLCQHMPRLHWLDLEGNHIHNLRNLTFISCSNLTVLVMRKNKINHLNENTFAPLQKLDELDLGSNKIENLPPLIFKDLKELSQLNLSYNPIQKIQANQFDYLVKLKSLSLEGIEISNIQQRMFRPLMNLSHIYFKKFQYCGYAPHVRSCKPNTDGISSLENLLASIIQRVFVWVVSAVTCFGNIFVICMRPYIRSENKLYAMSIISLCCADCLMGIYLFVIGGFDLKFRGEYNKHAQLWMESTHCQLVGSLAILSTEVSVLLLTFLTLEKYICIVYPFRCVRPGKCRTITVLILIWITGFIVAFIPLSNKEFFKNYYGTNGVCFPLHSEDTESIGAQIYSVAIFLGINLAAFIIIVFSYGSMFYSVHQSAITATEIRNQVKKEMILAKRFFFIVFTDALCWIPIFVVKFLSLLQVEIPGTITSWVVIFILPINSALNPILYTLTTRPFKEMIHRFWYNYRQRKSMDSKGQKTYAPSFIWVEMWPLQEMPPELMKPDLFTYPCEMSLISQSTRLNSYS
gsp antag: antagonizes gsp, the McCune-Albright syndrome mutation | actives 0.4% (n = 340,000) | Potency, µM (doses to about 76.9 µM), inactives show at the highest dose activity change, negative = inhibition, actives largely listed as inhibitors | gsp-mutant cells, cAMP HTRF, 30 min | AID 624288; calls by dose curve; cell line not stated here;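 also: intracellular cAMP measured with PDE inhibitor Ro 20-1724 present during compound exposure; potency is read from the fitted curve at half-maximal effect; % is scaled to controls: 0 for no effect and ±100 for the full control effect; nearly all actives have a fitted effect of over 65% in size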
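Measurement of cellular cAMP by homogeneous time-resolved fluorescence following a 30 min compound exposure at 37C. The PDE inhibitor […] was present throughout; the assay buffer was DPBS with 0.05% BSA and 0.005% Tween 20.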
gsp ag: gsp mutant agonism | gsp mutant cells, cAMP HTRF, 30 min | Potency, µM (highest dose often 76.9 µM), for inactives: at the highest dose activation (cAMP increase), most hits filed as activators | actives 0.13% (n = 340,000) | AID 624287; active = well fitted activation curve with a large enough effect; inconclusive = small, poorly fitted or top-dose-only effect, or another doubt; inactive = no such curve, though single readings can be large or run the other way; cell line not stated here;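 also: phosphodiesterase inhibitor Ro 20-1724 added with compounds to block cAMP breakdown; potency is read from the fitted curve at half-maximal effect; nearly all actives have a fitted effect of over 60% in size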
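Cells stably selected in G418 were plated at 2000/well, grown 16-24 hr, then given compounds in DMSO with the PDE inhibitor […] (300 uM solution added) for 30 min at 37C; cAMP was read by HTRF.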
RXFP1 ag: RXFP1 (human) receptor agonism. actives 0.3% (n = 370,000). HEK293T-RXFP1 cAMP TR-FRET, 30 min; response scale: percent of porcine relaxin response, buffer zero. Potency, µM (doses to about 57.5 µM), inactives show top-dose activation, actives largely listed as activators. AID 2676; active = well fitted activation curve with a large enough effect; inconclusive = small, poorly fitted or top-dose-only effect; also: potency is read from the fitted curve at half-maximal effect; % is scaled to controls: 0 for no effect and ±100 for the full control effect; nearly all actives have a fitted effect of over 60% in size
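HEK293 cells stably expressing RXFP1, treated 30 min at 37C with compounds plus PDE4 inhibitor Ro 20174; cAMP measured by HTRF TR-FRET. Normalized to buffer and 29 nM porcine relaxin; EC50 by Hill fit.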
* marks the source's active call; other numbers are inactive results; ? = inconclusive; . = no result given; [ ] = another dose, or the depositor's remark.

SMILES | TSHR antagonist | RXFP1 antag | gsp antag | gsp ag | RXFP1 ag
O=C(Nc1nc(-c2ccccc2)cs1)c1cccc([N+](=O)[O-])c1 | -37 | -21 | 50µM* | 6% | 2%
CSc1ccc(CCNC(=O)CCc2nnc3ccc(N4CCCCC4)nn23)cc1 | 2 | . | 3% | 21% | 8%
COc1ccc(-c2csc(NC(=O)CN3C(=O)CCC3=O)n2)cc1 | -2 | -4 | -3% | 6% | 1%
COc1ccccc1C(=O)Nc1ccccc1OCc1cc(=O)n2cc(C)sc2n1 | . | . | . | . | 5%
Cc1ccc(N(C)C(=O)c2cc(S(=O)(=O)N3CCc4ccccc43)cn2C)cc1 | -8 | 3 | -8% | -65% | 1%
Cc1ccc(C(CNC(=O)Nc2ccc(Cl)cc2)N2CCN(C)CC2)cc1 (stereo not given) | -6 | -84* | 6% | ? | -3%
CCC(NC(=O)Nc1nnc(C(F)(F)F)s1)(C(F)(F)F)C(F)(F)F | -87* | -2 | 4.5µM* | 0% | 1%
CCC(=O)c1ccc(OCC(O)Cn2c(C)nc3ccccc32)cc1 (stereo not given) | -27 | -16 | -39% | 28µM* | 3%
C[C@H]1CC2C3CCC4=CC(=O)C=C[C@]4(C)[C@@]3(Cl)[C@@H](O)C[C@]2(C)[C@@]1(O)C(=O)CO (stereo not given in full) | -4 | . | . | . | .
C=C(C)Cn1c(SCC(=O)Nc2ccccc2C)nc2sc3c(c2c1=O)CCCC3 | . | 9 | . | . | 0%
CC(C)c1ccc2oc(=O)cc(CN3CCN(c4ccc(F)cc4)CC3)c2c1 | -12 | -19 | 35µM* | 4% | 0%
CCCS(=O)(=O)c1nc(S(=O)(=O)c2ccc(C)cc2)c(N2CC(C)OC(C)C2)s1 (stereo not given) | 23 | 17 | -7% | ? | 25%
Cc1cc2c(s1)c1c(C)nn(Cc3ccccc3F)c(=O)c1n2C | 7 | . | . | . | 11%
CCOc1ccc(CCNC(=O)Cn2c(-c3cccs3)cc3ccccc32)cc1 | . | -6 | . | . | 7%
CCN1C(=O)C2(C(C(=O)c3cc4ccccc4o3)=C(O)C(=O)N2CCCN2CCOCC2)c2ccccc21 (stereo not given) | 37 | 48 | 20% | 106%[15.4 µM] | 16µM*
Cc1ccc(O)c(NC(=O)CCS(=O)(=O)c2nc(-c3cccs3)cc(C(F)(F)F)n2)c1 | . | -30 | . | . | 6%
COc1cc(OC)cc(-c2n[nH]c(=S)n2-c2ccc3c(c2)OCO3)c1 | -5 | -16 | -15% | 7.1µM* | 10%
C=CCn1c(=O)[nH]c2cc(C(=O)N3CCN(c4ccc(C(C)=O)cc4)CC3)ccc2c1=O | -11 | 24 | -23% | -21% | 3%
O=C1CC(c2cccc([N+](=O)[O-])c2)c2c(ccc3ccccc23)N1 (stereo not given) | -6 | -7 | 40µM* | 8% | 0%
CCC1SC(=NC(=O)c2ccc(Cl)c(Cl)c2)NC1=O (stereo not given) | -4 | -12 | 13µM* | 2% | -1%
COc1ccc2oc(=O)c(-c3csc(Nc4ccc(O)cc4)n3)cc2c1 | -26 | -39 | 25µM* | 0% | -3%
O=C(O)CCCCCN1C(=O)/C(=C/c2cn(-c3ccccc3)nc2-c2cccs2)SC1=S | . | -25 | 35µM* | ? | .
Cc1ccccc1CNc1nc(N(C)C)nc2c1cnn2C | . | -13 | . | . | 0%
O=C1C2CC=CCC2C(=O)N1c1ccc(N2CCN(c3ccccn3)CC2)c([N+](=O)[O-])c1 (stereo not given) | -7 | -31 | 22µM* | -1% | 1%
COc1cnn(-c2ccc(C)cc2)c(=O)c1SCc1ccccc1 | -5 | -6 | 32µM* | ? | -13%
COc1ccccc1NC(=O)COc1ccc(-c2nn(C)c(=O)c3ccccc23)cc1 | -13 | -1 | 28µM* | 23%[15.4 µM] | 0%
O=C(CSc1ccc2nnc(-c3cccnc3)n2n1)Nc1cccc(F)c1 | 14 | 2 | 23% | ? | ?
